Where “and” joins values, the source holds several entries; their conditions need not be identical. Equal values may be shown once. About 83,000 compounds went through this panel and 20% of them were active in at least one assay; those are over-represented in the sample as a whole.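 Step 1: grow cells in 96-well plates. Step 2: add test compound at a single concentration. Step 3: incubate 48 h. Step 4: record percent growth.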 A structure can be active in one record and inactive in another. Calls of active or inactive are those of the source. The calls were made as follows: active = growth percent below 10; inactive = the rest.
Test system: SW-620 colon
Assay: NCI-60 one-dose screen, 48 h (100 = growth as untreated, 0 = no growth, -100 = all killed)
Settings: 10 µM unless noted

**Q.** `CCN1CCN(CCNc2nccc(-c3c(-c4cccc(O)c4)nc4sccn34)n2)S1(=O)=O` was tested. Which growth did it give?
**A.** The growth was 107% (inactive) and 101% (inactive).

**Q.** For `CCCCCCCCCCCCCCCc1cc(O)ccc1N`, which growth is on record?
**A.** The growth was 114% (inactive) and 108% (inactive).

**Q.** `CN1CCN(c2ccc3nc(-c4c(N)c5c(F)cccc5[nH]c4=O)[nH]c3c2)CC1` was tested. Which growth did it give?
**A.** Its growth is 14.3% (inactive) and 15.8% (inactive).

**Q.** With `OCCN1CCN(CCCN2c3ccccc3Sc3ccc(Cl)cc32)CC1` as the compound, how does the growth read?
**A.** The growth was 80.6% (inactive) and 83.8% (inactive).

**Q.** For `NC(=S)NS(=O)(=O)c1ccc(N)cc1`, which growth is on record?
**A.** The growth was 110% (inactive).

**Q.** For `COc1cc(C(=O)N/N=C/c2ccc(N(C)C)cc2)cc(OC)c1OC`, which growth is on record?
**A.** Its growth is 26.2% (inactive).

**Q.** How did the growth turn out when `OC(CSc1ccccc1)CN1CCN(c2cccc(Cl)c2)CC1` (configuration not stated) was run?
**A.** Its growth is 105% (inactive).

**Q.** For `COc1cc(Nc2nc3ccccc3nc2NS(=O)(=O)c2ccc(NC(=O)c3ccc(C)c(OC)c3)cc2)cc(OC)c1`, which growth is on record?
**A.** Its growth is 52% (inactive) and 28.1% (inactive).

**Q.** Which growth does the source give for `O=C(Nc1cccc(-n2ccc3c(NC(=O)c4ccccc4)nccc32)c1)c1ccc(Cl)c(C(F)(F)F)c1` here?
**A.** The growth was -73.8% (active) and 48.8% (inactive).

**Q.** `CC(C(=O)O)n1cc(C#N)c(=O)[nH]c1=O` (configuration not stated) was tested. Which growth did it give?
**A.** Its growth is 101% (inactive) and 106% (inactive).

**Q.** With `CC1=NN(c2ccccc2)C(=O)C1C(=O)c1ccccc1` (configuration not stated) as the compound, how does the growth read?
**A.** The growth was 101% (inactive).

**Q.** Which growth does the source give for `CCOC(=O)c1c(C)oc(C)c(C(=O)OCC)c1=O` here?
**A.** The growth was 104% (inactive) and 98.3% (inactive).

**Q.** How did the growth turn out when `NC(=O)NO` was run?
**A.** Its growth is 105% (inactive) and 78.4% (inactive).

**Q.** With `OC1CCC(Oc2cccc3cnc(Nc4ccc5nc[nH]c5c4)nc23)CC1` (configuration not stated) as the compound, how does the growth read?
**A.** Its growth is 5.88% (active) and 32.4% (inactive).

**Q.** With `CC(C)CNC(=O)c1ccccc1C(=O)NC1(C(=O)NCC(C)C)CCCC1` as the compound, how does the growth read?
**A.** Its growth is 102% (inactive) and 106% (inactive).

**Q.** How did the growth turn out when `C=C1C(=O)O[C@H]2[C@H]1CC/C(COC(=O)NC1CCC(O)CC1)=C\CC[C@@]1(C)O[C@@H]21` (some centres not stated) was run?
**A.** Its growth is 27.4% (inactive) and 30.1% (inactive).

**Q.** `O=C(O)C1C2C=CC(C2)C1C(=O)O` (configuration not stated) was tested. Which growth did it give?
**A.** Its growth is 104% (inactive) and 22.1% (inactive) and 103% (inactive).

**Q.** For `CCN(CC)CCCC(C)N(Cc1ccccc1)CC(O)c1ccc(Cl)cc1` (configuration not stated), which growth is on record?
**A.** The growth was 98.8% (inactive) and 113% (inactive).

**Q.** Which growth does the source give for `CC(=O)NC(Cc1ccccc1)C(=O)Oc1ccc2ccccc2c1` (configuration not stated) here?
**A.** The growth was 107% (inactive) and 96.7% (inactive).

**Q.** Which growth does the source give for `O=C(Oc1cccc(OC(=O)c2ccccc2)c1)c1ccccc1` here?
**A.** The growth was 85.8% (inactive) and 103% (inactive).

**Q.** How did the growth turn out when `CC(C)(C)c1ccc(O)c(CNC2CCCCC2)c1` was run?
**A.** Its growth is 101% (inactive) and 98.5% (inactive).

**Q.** How did the growth turn out when `Cc1cccc(/C=C\C(=O)c2ccccc2)c1` was run?
**A.** The growth was 84.6% (inactive) and 62.2% (inactive).

**Q.** For `Cc1nnc(NC/C=C/c2ccccc2)s1`, which growth is on record?
**A.** The growth was 113% (inactive) and 105% (inactive).

**Q.** With `Clc1ccc(NC(Nc2ccc(Cl)cc2)C(Cl)(Cl)Cl)cc1` as the compound, how does the growth read?
**A.** The growth was 69% (inactive) and 98% (inactive).

**Q.** How did the growth turn out when `COc1ccccc1NC(=O)OCC#CCOC(=O)Nc1ccccc1OC` was run?
**A.** Its growth is 102% (inactive) and 90.2% (inactive).

**Q.** How did the growth turn out when `O=C1NC(=O)C2(CCc3ccccc32)N1` (configuration not stated) was run?
**A.** Its growth is 117% (inactive).

**Q.** Which growth does the source give for `CC(C)Cc1ccc(C(C)C(=O)NCc2ccc(Cn3c(=O)sn(CCCCl)c3=O)cc2)cc1` (configuration not stated) here?
**A.** Its growth is 87.3% (inactive) and -72.3% (active).

**Q.** `Cn1cnc([N+](=O)[O-])c1Sc1ncnc2nc[nH]c12` was tested. Which growth did it give?
**A.** The growth was 93.8% (inactive) and 94.7% (inactive).

**Q.** For `CCCCCCCCCCCCOc1ccccc1C=O`, which growth is on record?
**A.** Its growth is 101% (inactive).

**Q.** Which growth does the source give for `Nc1cc2c(cc1N)-c1ccccc1C2` here?
**A.** The growth was 108% (inactive) and 100% (inactive).

**Q.** For `C[N+](C)(C)CN1C(=O)c2ccccc2C1=O`, which growth is on record?
**A.** Its growth is 107% (inactive).

**Q.** Which growth does the source give for `Nc1ncnc2c1ncn2C1CC(O)C(CO)O1` (configuration not stated) here?
**A.** The growth was 115% (inactive) and 105% (inactive).

**Q.** `Cc1ccc(S(=O)(=O)Nc2nc3ccccc3nc2Nc2ccc3nsnc3c2)cc1` was tested. Which growth did it give?
**A.** Its growth is 77.5% (inactive) and 61% (inactive).

**Q.** For `CN(Cc1ccccc1)Cc1ccccc1`, which growth is on record?
**A.** The growth was 112% (inactive).

**Q.** For `COc1cc(C(=O)c2ccc3c(c2)OCO3)cc(OC)c1OC`, which growth is on record?
**A.** The growth was 16.1% (inactive) and 9.92% (active).

**Q.** With `CCN(CC)CCOc1ccc(/C=N/Nc2nc3c([nH]2)c(=O)n(C)c(=O)n3C)cc1` as the compound, how does the growth read?
**A.** The growth was 108% (inactive) and 104% (inactive).

**Q.** `O=[N+]([O-])c1ccc(Oc2ccccc2)cc1` was tested. Which growth did it give?
**A.** Its growth is 95.7% (inactive) and 94.1% (inactive).

Reference: PubChem BioAssay (NCI)
